According to PubChem BioAssay AID977628 (Broad Institute, 2014):
Among all 1,900 compounds or so, fewer than 10 were called active. Another 20% or so got no clear call; they are omitted.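 The calls were made as follows: active = compound lowering the normal-ribosome reporter at least twice as much as the humanized-ribosome reporter, growth loss under a set limit; inconclusive = no clear call, values can overlap the other calls; inactive = the rest.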 A selection follows.

Test: E. coli growth inhibition, wild-type GFP versus h24 humanized RFP strain, dose response, h24 mutant RFP vs wild-type GFP, cherry-pick (AID 977628)
Conditions: E. coli WT GFP strain growth, fluorescence, 24 h; series mostly up to 50 µM

outcome, inactive:
CCn1c(NC(=O)c2nn(C)cc2Br)nc2ccccc21
Cc1ccc(C(=O)NCC(=O)OCC(=O)Nc2cccc(S(=O)(=O)N3CCCC3)c2)cc1C
O=C(NCCc1ccccc1)c1cccc(NC(=O)c2ccccc2)c1
CNC(=O)c1ccsc1NC(=O)c1ccc(S(=O)(=O)N2CCc3ccccc32)cc1
O=C(N[C@@H](Cc1ccccc1)C(=O)OCc1ccccc1)c1nc[nH]c1C(=O)NC1CCNCC1
COc1ccccc1N1CCN(Cc2ccc(OC)c3ccccc23)CC1
Cc1n[nH]c(C)c1S(=O)(=O)N1CCCC(C(=O)Nc2ccc(Br)cc2)C1 (stereo not drawn)
COc1ccccc1CC(=O)NCCc1c[nH]c2ccccc12
CC(=O)Nc1ccc(CNc2nc(NCCN(C)C)nc3cc(-c4ccccc4)sc23)cc1
CC1CCCC(NC(=O)COC(=O)[C@@H]2CC(O)CN2S(=O)(=O)c2ccc3c(c2)OCCO3)C1C (stereo partly drawn)
CCc1cc2cc(OC)ccc2nc1SCC(=O)Nc1cc(OC)c(OC)cc1C(=O)O
Cc1ccc2c(N)c(C(=O)c3ccccc3)sc2n1
COc1ccc(C2=NN(C(=O)c3cccnc3)C(c3ccccc3)C2)cc1 (stereo not drawn)
Cc1ccc(-c2c[n+](CC(=O)Nc3ccccc3)c3n2CCC3)cc1
Cc1ccc(OCCCC(=O)NC(C)c2ccccc2)c(C)c1 (stereo not drawn)
O=C(NCc1ccc2c(c1)OCO2)c1sccc1Br
Cc1cccc(NC(=O)c2nc(S(=O)(=O)Cc3ccccc3)ncc2Cl)c1
Cn1cc(CCC(=O)NCc2ccc3c(c2)OCO3)c2ccccc21
Cc1ccc(S(=O)(=O)NC(C)C(=O)NCc2ccc(Cl)cc2)cc1 (stereo not drawn)
CCc1c(N=O)c(-c2ccccc2)n(O)[n+]1[O-]
COc1ccc2c(c1)c1ncn(Cc3ccccn3)c(=O)c1n2C
O=C(c1cccc(F)c1)N1CCN(c2ccc([N+](=O)[O-])c3cccnc23)CC1
C[C@@H]1CN([C@@H](C)CO)C(=O)c2cc(NS(=O)(=O)c3ccccc3)ccc2O[C@@H]1CN(C)Cc1ccc(C(=O)Nc2ccccc2N)cc1
